By Inhibition is commonly meant the change of the read-out against control, counted positive when it falls. A lower Inhibition goes with a response near the control.

In one assay the test system is Plasmodium falciparum. In words: GSK_TCMDC: Inhibition of Plasmodium falciparum 3D7 in whole red blood cells, using parasite LDH activity as an index of growth. Test compounds present at 2uM. The format is functional.
For the molecule `CC(ON1C(N)=NC(N)=NC1(C)C)c1ccccc1` (configuration not stated), the Inhibition turned out to be 96%. On to `CCOc1ccccc1C1C(C(=O)C(C)(C)C)N2c3ccc(Br)cc3C=CC2C12C(=O)c1ccccc1C2=O` (configuration not stated), for which the Inhibition worked out at 95%. Same read-out and setting: to `Cc1ccc(CNC(=O)[C@H](CC(C)C)Nc2cc(C)nc(NCC3CCCCC3)n2)cc1.O=C(O)C(F)(F)F` belongs 96%; to `CC(C)N(Cc1cnc(N)c(C#N)n1)c1ccc(Cl)c(Cl)c1`, 97%.

`COc1cccc(C=Cc2nc(=O)c3ccccc3o2)c1OC` yielded an Inhibition of 97%.

In the next assay the test system is Plasmodium falciparum. In words: GSK_TCMDC: Inhibition of Plasmodium falciparum Dd2 in whole red blood cells, using parasite LDH activity as an index of growth. Test compounds present at 2uM. In kind it is functional.
Turning to `COc1ccc(NC(=O)Nc2cc(C)nc3cccnc23)cc1Cn1ccnc1`, the Inhibition is on record as 41%. Same read-out and setting: next, `Cc1ccnc(NC(c2cccc(Cl)c2Cl)c2ccc3cccnc3c2O)c1` (configuration not stated): 38%; `Cl.NC1CCN(Cc2cccc(-c3ccc(-c4nc5cc(C(F)(F)F)ccc5[nH]4)cc3)c2)C1` (configuration not stated): 97%.

In turn, `O=C(Nc1cccc(C(F)(F)F)c1)c1ccc(S(=O)(=O)NCC2CCCN(CC3CCCCC3)C2)cc1.O=C(O)C(F)(F)F` (configuration not stated) yielded an Inhibition of 9%.

The molecule `Cl.N#Cc1ccc2c(c1)CCN(CCC1CCC(NC(=O)c3ccc(-c4ccccn4)s3)CC1)CC2` (configuration not stated) returned an Inhibition of 9%.

With `COc1cc(NC2=NS(=O)(=O)c3cc(Cl)ccc3N2C)cc(OC)c1OC.O=C(O)C(F)(F)F`, the Inhibition was 100%. On the same count and under the same terms, next, `FC(F)(F)c1cccc(CNCC2CCN(Cc3ccc4c(c3)OCO4)CC2)c1.O=C(O)C(F)(F)F`: 19%.

The molecule `CCOc1ccccc1C1CCN(CCCCNC(=O)c2ccc(NC(=O)c3ccc(Cl)cc3)cc2)CC1` had an Inhibition of 27%. Same read-out and setting: to `COc1cc2nccc(Nc3ccc(OCc4ccccc4)cc3)c2cc1OC` belongs 99%; to `OC(CNCc1ccccc1OCc1ccccc1)c1cc(Br)cs1` (configuration not stated), 88%. Molecule `COc1ccc(CNC2CCN(C)CC2)cc1-c1ccc(S(=O)(=O)NCCN2CCCC2)s1.O=C(O)C(F)(F)F` returned an Inhibition of 1%.

Molecule `O=C(NCCCCN1CCN(c2ccc3c(c2)CCC3)CC1)c1ccc(NC(=O)c2ccc(Cl)cc2)cc1` showed an Inhibition of 35%. Molecule `O=C(Cc1ccc[n+]([O-])c1)Nc1ccc(-c2cccc(-c3nc4cc(C(F)(F)F)ccc4[nH]3)c2)cc1` yielded an Inhibition of 49%. The same measure, in the same setting: next, `Cc1ccc(/C=C/C(=O)NC2CCC(N3CCC(c4ccccc4C)CC3)CC2)cc1C` (configuration not stated): 43%; `CN(C)CC(O)COc1ccc(Nc2ncc([N+](=O)[O-])c(Nc3ccccc3O)n2)cc1.O=C(O)C(F)(F)F` (configuration not stated): 20%; `Cc1[nH]c(C)c([N+](=O)[O-])c(=O)c1-c1ccc(Oc2ccccc2)cc1`: 97%. In turn, `CCCC(C)Nc1nc(C)cc(N[C@@H](Cc2ccccc2)C(=O)NCCc2ccccc2)n1.O=C(O)C(F)(F)F` (some centres not stated) had an Inhibition of 68%.

In turn, `Cc1cccc2nc(-c3ccc(-c4ccc(NC(=O)Nc5ccsc5)cc4)s3)[nH]c12` returned an Inhibition of 88%. On the same count and under the same terms, next, `CS(=O)(=O)Cc1ccc(Nc2nccc(-c3c(-c4cccc(NC(=O)C5CCCCC5)c4)nn4ncccc34)n2)cc1`: 99%. The molecule `CN1CCN(CCCN(Cc2cccc(-c3cccc(CNC4CCCC4)c3)c2)C(=O)CCC2CCCC2)CC1.O=C(O)C(F)(F)F` had an Inhibition of 96%. The same measure, in the same setting: next, `CC1(C)N=C(N)N=C(N)N1c1ccc([N+](=O)[O-])cc1.Cl`: 1%; `CCNc1cc(C(=O)N[C@@H](Cc2ccccc2)[C@H](O)CNC2CCCCC2)cc(N2CCCCS2(=O)=O)c1`: 98%. Still for that read-out and setting: to `FC(F)(F)CNc1nc(Nc2ccc3ncccc3c2)nc2[nH]ccc12.O=C(O)C(F)(F)F` belongs 83%; to `Cc1cc(O)c(CN(C)Cc2ccc3c(c2)OCO3)cc1C(C)C`, 74%.

For the molecule `COc1ccc(NC(=O)[C@H](Cc2ccccc2)Nc2cc(C)nc(NCCc3ccccc3)n2)cc1.O=C(O)C(F)(F)F`, the Inhibition was found to be 83%. Regarding `Cc1c(C(=O)N2CCCC(C(F)(F)F)C2)sc2cccc(F)c12` (configuration not stated), the Inhibition turned out to be 89%.

`O=C(O)C(F)(F)F.c1cc(-c2ccc(CNC3CC3)cc2)cc(-c2nc3ccccc3[nH]2)c1` yielded an Inhibition of 8%. The same measure, in the same setting: next, `Cc1cccc2nc(-c3cccc(-c4cccc(CNCCCN5CCCC5=O)c4)c3)[nH]c12.O=C(O)C(F)(F)F`: 76%; `COc1cc2c(cc1OC)CC(NCCCCCCNCCc1ccc(Cl)cc1)CC2.Cl` (configuration not stated): 0%. Regarding `Cc1ncccc1-c1cccc2c(NC(=O)Nc3ccc4nccc(N5CCN(C)CC5)c4c3)cccc12.Cl`, the Inhibition is listed as 96%. Same read-out and setting: to `CC(=O)c1cccc2cc(C(=O)NC3CCC(CCN4CCc5ccc(C#N)cc5C4)CC3)[nH]c12.Cl` (configuration not stated) belongs 17%; to `COc1ccc2nccc([C@@H](O)CN3CCC(NCc4nc5c([N+](=O)[O-])cccc5[nH]4)CC3)c2c1.O=C(O)C(=O)O`, 84%.

Source of the values: ChEMBL document CHEMBL1157539, “Thousands of chemical starting points for antimalarial lead identification” (Nature, 2010).
